Measurements: PubChem BioAssay (NCATS)
Inconclusive results are not listed. The source made the active and inactive calls. Unless noted, the call rests on the fitted dose curve; in most records, active means well fitted curve in either direction with a large enough effect (not every such curve was filed as active); inconclusive means small, poorly fitted or top-dose-only effect, or another doubt; inactive means flat fitted curve, though single readings scatter.

Key:
[1] = biological target: Lysosomal acid glucosylceramidase (Homo sapiens) (UniProt P04062); test: Glucocerebrosidase-p2 (AID 348; in the data active means potency below about 10 µM; further: potency means the concentration at half of the fitted maximal effect); settings: purified GBA, blue fluorogenic substrate, 40 min
Lysosomal acid glucosylceramidase (Homo sapiens), sequence (P04062 whole entry, looked up): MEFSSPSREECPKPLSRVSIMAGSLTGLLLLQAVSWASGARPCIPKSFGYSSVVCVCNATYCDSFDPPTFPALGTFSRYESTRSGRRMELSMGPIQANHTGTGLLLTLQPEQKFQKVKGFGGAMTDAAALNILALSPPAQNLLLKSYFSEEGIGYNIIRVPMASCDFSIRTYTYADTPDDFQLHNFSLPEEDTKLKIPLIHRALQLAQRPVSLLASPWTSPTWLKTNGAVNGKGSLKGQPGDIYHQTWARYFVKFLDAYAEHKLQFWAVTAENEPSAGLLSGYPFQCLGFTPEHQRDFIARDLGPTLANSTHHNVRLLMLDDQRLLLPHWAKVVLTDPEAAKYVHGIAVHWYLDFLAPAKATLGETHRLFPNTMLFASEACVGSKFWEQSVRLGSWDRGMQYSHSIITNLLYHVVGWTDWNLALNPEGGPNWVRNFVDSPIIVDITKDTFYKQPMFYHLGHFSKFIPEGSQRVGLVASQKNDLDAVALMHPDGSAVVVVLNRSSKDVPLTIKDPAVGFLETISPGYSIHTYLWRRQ
How it was run: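 Normal human glucocerebrosidase (0.2 nM) with blue fluorogenic substrate (80 uM final) in citrate/phosphate pH 5.9 with 10mM sodium taurocholate, 0.01% tween-20; 40 min RT, NaOH/glycine stop; fluorescence Ex 365/Em 440; AC50 from a titration from 0.6 nM upwards.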

[2] = NFAT Signaling Pathway (AID 444); settings: Jurkat NFAT-bla M1, carbachol, beta-lactamase ratio, 5 h; at 7.69 µM (top of the series) unless noted;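 further: carbachol stimulus at about its EC50 of 1 µM final; on the % scale 0 is the no-effect control and ±100 the full control effect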
How it was run: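 Read-out: CCF4 FRET ratio (460 nm/530 nm) after 1 h RT dye loading, used for %activity and AC50 from titration series. Cells: Jurkat NFAT-β-lactamase/M1 line, treated with compound plus 1 uM carbachol for 5 h, 37 °C.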

[3] = Stat Signaling Pathway (AID 446); settings: ME-180 (cervical carcinoma) SIE beta-lactamase reporter, IL-6 stimulated, 5 h; at 7.69 µM (top of the series) unless noted;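 further: ME-180 cervical cancer cells given 40 pM IL-6 alongside compound; SIE-controlled beta-lactamase reporter measured as 460/530 nm FRET emission ratio; on the % scale 0 is the no-effect control and ±100 the full control effect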
How it was run: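 Overnight-plated ME-180 cells bearing a STAT Inducible Element beta-lactamase reporter; 5 h co-exposure to compound and 40 pM IL-6; values normalized to 300 pM IL-6 and 125 nM JAK inhibitor controls.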

[4] = biological target: Glucocorticoid receptor (Homo sapiens) (UniProt P04150); test: GR-GFP Redistribution (AID 450;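 active means compounds whose dose series gives a full or clear partial fitted curve of increased nuclear translocation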; further: potency means the concentration at half of the fitted maximal effect); settings: U2OS GR-GFP nuclear translocation, laser cytometry, 2 h
Glucocorticoid receptor (Homo sapiens), sequence (P04150 whole entry, looked up, the tested form may be a part): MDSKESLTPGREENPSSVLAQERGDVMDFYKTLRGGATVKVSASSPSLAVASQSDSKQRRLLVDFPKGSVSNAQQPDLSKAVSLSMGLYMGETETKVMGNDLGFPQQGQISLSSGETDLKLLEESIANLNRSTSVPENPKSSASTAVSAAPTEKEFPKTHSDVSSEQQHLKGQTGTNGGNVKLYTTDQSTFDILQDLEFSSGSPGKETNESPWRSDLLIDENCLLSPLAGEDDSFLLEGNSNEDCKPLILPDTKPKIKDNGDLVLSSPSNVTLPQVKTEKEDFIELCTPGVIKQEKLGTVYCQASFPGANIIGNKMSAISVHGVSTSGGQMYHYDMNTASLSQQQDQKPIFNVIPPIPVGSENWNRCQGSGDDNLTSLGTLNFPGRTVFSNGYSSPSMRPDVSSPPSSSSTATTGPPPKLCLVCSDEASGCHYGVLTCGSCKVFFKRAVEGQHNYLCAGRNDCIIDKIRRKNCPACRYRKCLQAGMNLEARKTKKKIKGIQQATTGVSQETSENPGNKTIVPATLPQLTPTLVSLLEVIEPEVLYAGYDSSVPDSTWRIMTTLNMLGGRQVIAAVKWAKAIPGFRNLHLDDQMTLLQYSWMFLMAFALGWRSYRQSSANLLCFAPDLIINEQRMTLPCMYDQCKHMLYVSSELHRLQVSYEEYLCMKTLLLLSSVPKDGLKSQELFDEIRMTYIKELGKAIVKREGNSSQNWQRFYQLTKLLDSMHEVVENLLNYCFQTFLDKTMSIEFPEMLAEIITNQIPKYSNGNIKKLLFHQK

[5] = biological target: Glucocorticoid receptor (Homo sapiens) (UniProt P04150); test: GR-EFC Redistribution (AID 451; calls by dose curve; further: potency means the concentration at half of the fitted maximal effect); settings: CHO-K1 GR-EFC translocation, beta-gal luminescence, 2 h
How it was run: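 Translocation of GR-ED fusion to nuclear EA restores b-gal, read by luminescence after 1 h room-temperature detection. Engineered CHO-K1 biosensor cells, 1,000/well, exposed 2 h at 37 C to titrations up to 46 uM final.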

[6] = biological target: Mitogen-activated protein kinase 10 (Mus musculus) (UniProt Q61831); test: JNK3 AlphaScreen Assay (AID 530); settings: JNK3 lysate, c-Jun phosphorylation; series mostly up to 57.1 µM;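 further: kinase came from lysate of stimulated human HepG2 cells; signal reports phosphorylation of biotinylated GST-cJun 1-79 at Ser73 with 10 µM ATP; on the % scale 0 is the no-effect control and ±100 the full control effect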
How it was run: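 qHTS titrations with 15 min compound pre-incubation before adding ATP (10 uM final). Read-out: AlphaScreen of Ser73-phosphorylated biotin-GST-cJun using HepG2 lysate JNK3 activated by IL-1β and TNFα.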

[7] = biological target: 3',5'-cyclic-AMP phosphodiesterase 4B (Homo sapiens) (UniProt Q07343); test: qHTS Assay for Inhibitors of PDE-IV (AID 607; active means well fitted activation curve with a large enough effect in the main read-out, with a control signal flat, not every such curve was filed as active; further: % of control where 0% means no effect); settings: HEK293 ACTOne CNG channel cells, membrane potential fluorescence; series mostly up to 22.9 µM
3',5'-cyclic-AMP phosphodiesterase 4B (Homo sapiens), sequence (Q07343 whole entry, looked up): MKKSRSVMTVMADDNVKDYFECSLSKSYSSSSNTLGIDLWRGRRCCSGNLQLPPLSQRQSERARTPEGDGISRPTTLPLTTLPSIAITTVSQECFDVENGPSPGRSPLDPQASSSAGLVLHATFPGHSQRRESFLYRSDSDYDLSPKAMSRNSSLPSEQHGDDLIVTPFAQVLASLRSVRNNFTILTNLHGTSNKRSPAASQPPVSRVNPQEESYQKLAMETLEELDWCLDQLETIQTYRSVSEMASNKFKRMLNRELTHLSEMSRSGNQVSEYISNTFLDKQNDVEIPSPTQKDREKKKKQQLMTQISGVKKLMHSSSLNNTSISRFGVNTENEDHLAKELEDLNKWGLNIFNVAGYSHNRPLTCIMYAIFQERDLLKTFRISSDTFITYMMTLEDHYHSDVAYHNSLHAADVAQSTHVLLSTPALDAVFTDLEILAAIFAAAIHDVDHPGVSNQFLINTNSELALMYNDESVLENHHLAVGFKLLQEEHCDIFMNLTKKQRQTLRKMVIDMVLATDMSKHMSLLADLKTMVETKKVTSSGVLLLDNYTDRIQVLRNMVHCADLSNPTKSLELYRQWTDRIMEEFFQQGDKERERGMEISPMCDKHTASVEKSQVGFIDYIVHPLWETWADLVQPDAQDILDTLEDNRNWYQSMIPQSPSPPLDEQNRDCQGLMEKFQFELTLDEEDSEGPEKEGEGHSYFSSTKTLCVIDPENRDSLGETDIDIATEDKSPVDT
How it was run: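 Live HEK293 cells with a modified cyclic nucleotide-gated (CNG) channel report intracellular cAMP via membrane-potential dye fluorescence (ex 535/em 590 nm). Endogenous PDE-IV was targeted. Compounds were tested at up to 22.9 uM final; RO 20-1724 100 uM served as control.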

O=[As](O)(O)c1ccc(Cc2ccc([As](=O)(O)O)cc2)cc1
active: activity change, negative = inhibition [2] -132%
inactive: Potency [1] > 11.4 µM | activity, negative = inhibition [3] -5.31% | Potency [4] > 46 µM | Potency [5] > 9.22 µM | activity change, negative = inhibition [6] -5.31% [at 11.4 µM] | outcome [7]
